# Assay results from PubChem BioAssay (Tox21).
# Values joined by “and” are separate entries in the source; they are usually repeats but may differ in a detail not shown here. Identical values can stand only once. The source holds several records for some structures; these can differ, active in one and inactive in another. Active and inactive are the calls of the source. Entries that show only a call come without a potency. Unless noted, the call rests on the fitted dose curve; in most records, active means well fitted curve in the direction sought with a large enough effect in the repeat runs; inconclusive means weak or mixed curves; inactive means no such curve, though single readings can be large; an effect the other way counts as inactive or inconclusive.
# How the values were obtained:
# [1] = qHTS assay for identifying genotoxic compounds that show differential cytotoxicity against isogenic chicken DT40 cell lines with known DNA damage response pathways - wild type cell line (AID 743012); further: nearly all actives have a fitted effect of over 60% in size; further: potency means the concentration at half of the fitted maximal effect
# Procedure, shortened: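 Viability of DNA repair-proficient chicken DT40 cells was assessed by CellTiter-Glo luminescence following 40 h compound exposure at 37 C/5% CO2.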
# [2] = qHTS assay for identifying genotoxic compounds that show differential cytotoxicity against isogenic chicken DT40 cell lines with known DNA damage response pathways - Rev3 mutant cell line (AID 743014); further: nearly all actives have a fitted effect of over 55% in size; further: potency means the concentration at half of the fitted maximal effect
# [3] = qHTS assay for identifying genotoxic compounds that show differential cytotoxicity against isogenic chicken DT40 cell lines with known DNA damage response pathways - Rad54/Ku70 mutant cell line (AID 743015); further: nearly all actives have a fitted effect of over 60% in size; further: potency means the concentration at half of the fitted maximal effect
# [4] = qHTS assay to identify small molecule antagonists of the androgen receptor (AR) signaling pathway - cell viability counter screen (AID 743033; further: nearly all actives have a fitted effect of over 45% in size; further: potency means the concentration at half of the fitted maximal effect)
# [5] = qHTS assay to identify small molecule antagonists of the androgen receptor (AR) signaling pathway using the MDA cell line - cell viability counter screen (AID 743041; further: nearly all actives have a fitted effect of over 45% in size; further: potency means the concentration at half of the fitted maximal effect)
# Procedure, shortened: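 Compound exposure lasted 16 h at 37C in MDA-kb2 AR-luc cells stimulated with R1881. Protease-based CellTiter-Fluor reagent was applied for the final 30 min and fluorescence measured.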
# [6] = qHTS assay to identify small molecule antagonists of the thyroid receptor (TR) signaling pathway - cell viability counter screen (AID 743064); further: nearly all actives have a fitted effect of over 50% in size; further: potency means the concentration at half of the fitted maximal effect
# Procedure, shortened: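 CellTiter-Fluor readout, 30 min at 37 °C/5% CO2, following 23.5 h incubation of GH3.TRE-Luc cells with test compound and 1 nM T3 (final).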
# [7] = qHTS assay to identify small molecule antagonists of the thyroid receptor (TR) signaling pathway (AID 743065); further: nearly all actives have a fitted effect of over 55% in size; further: potency means the concentration at half of the fitted maximal effect
# Procedure, shortened: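 GH3.TRE-Luc rat pituitary cells (two TREs driving luciferase) were dosed with compound, then stimulated with 1 nM T3 (final) for 23.5 h at 37 C. ONE-Glo luminescence was the read-out, with CellTiter-Fluor fluorescence as the cytotoxicity counter-screen.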
# [8] = system: thyroid hormone receptor (rat, GH3 cells); test: qHTS assay to identify small molecule agonists of the thyroid receptor (TR) signaling pathway (AID 743066; calls by dose curve)
# [9] = qHTS assay to identify small molecule antagonists of the estrogen receptor alpha (ER-alpha) signaling pathway - cell viability counter screen (AID 743074; calls by dose curve; further: nearly all actives have a fitted effect of over 45% in size; further: potency means the concentration at half of the fitted maximal effect)
# [10] = molecular target: Estrogen receptor (Homo sapiens) (UniProt P03372); test: qHTS assay to identify small molecule agonists of the estrogen receptor alpha (ER-alpha) signaling pathway (AID 743075; calls by dose curve)
# [11] = qHTS assay to identify small molecule antagonists of the estrogen receptor alpha (ER-alpha) signaling pathway using the BG1 cell line (AID 743080; calls by dose curve;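 further: BG1 cells stimulated with 17beta-estradiol alongside compound; nearly all actives have a fitted effect of over 25% in size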; further: potency means the concentration at half of the fitted maximal effect); settings: BG1Luc4E2 ERE-luciferase antagonist mode, luminescence; activity change, negative = inhibition: at 70.3 µM (top of the series)
# Procedure, shortened: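 Quantitative HTS on the Tox21 10K library: BG1 cells with endogenous ER-alpha and ERE-luciferase reporter, 17beta-estradiol stimulation, 21.5 h compound exposure, luminescence endpoint with parallel fluorescence cytotoxicity counter-read.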
# [12] = qHTS assay to identify small molecule antagonists of the estrogen receptor alpha (ER-alpha) signaling pathway using the BG1 cell line - cell viability counter screen (AID 743081);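 further: compound given together with 17beta-estradiol as the ER stimulus; nearly all actives have a fitted effect of over 45% in size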
# Aromatase (Homo sapiens) = Aromatase (Homo sapiens) (UniProt P11511); test: qHTS assay to identify aromatase inhibitors (AID 743083); further: nearly all actives have a fitted effect of over 55% in size; further: potency means the concentration at half of the fitted maximal effect
# [13] = qHTS assay to identify small molecule antagonists of the glucocorticoid receptor (GR) signaling pathway - cell viability counter screen (AID 720693); further: nearly all actives have a fitted effect of over 55% in size
# [14] = molecular target: Estrogen receptor (Homo sapiens) (UniProt P03372); test: qHTS assay to identify small molecule antagonists of the estrogen receptor alpha (ER-alpha) signaling pathway (AID 743069; active means well fitted curve in the direction sought with a large enough effect in the signal ratio in the repeat runs, not every such curve was filed as active; inconclusive means weak or mixed curves, or effect the other way; inactive means no such curve, though single readings can be large or run the other way; the % refers to the signal ratio; further: potency means the concentration at half of the fitted maximal effect)
# Procedure, shortened: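 In this cell-based reporter format, GripTite HEK293 cells harbouring ER-alpha-UAS-bla were grown overnight with 2% charcoal-stripped FBS, dosed with DMSO-dissolved compounds, then challenged with 17beta-estradiol. After 18 hr at 37C, beta-lactamase activity was detected by FRET fluorescence.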
# [15] = molecular target: Estrogen receptor (Homo sapiens) (UniProt P03372); test: qHTS assay to identify small molecule agonists of the estrogen receptor alpha (ER-alpha) signaling pathway using the BG1 cell line (AID 743079); further: nearly all actives have a fitted effect of over 20% in size; further: potency means the concentration at half of the fitted maximal effect
# [16] = molecular target: Androgen receptor (Homo sapiens) (UniProt P10275); test: qHTS assay to identify small molecule antagonists of the androgen receptor (AR) signaling pathway (AID 743035; active means well fitted inhibition curve with a large enough effect in the signal ratio in the repeat runs, not every such curve was filed as active; inconclusive means weak or mixed curves, or effect the other way; inactive means no such curve, though single readings can be large or run the other way; the % refers to the signal ratio)
# Procedure, shortened: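 Reporter HEK293 cells were exposed to compounds and R1881 overnight (16 h, 37C); beta-lactamase activity was then quantified by FRET fluorescence.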
# [17] = molecular target: Androgen receptor (Homo sapiens) (UniProt P10275); test: qHTS assay to identify small molecule agonists of the androgen receptor (AR) signaling pathway (AID 743036; active means well fitted activation curve with a large enough effect in the signal ratio in the repeat runs, with a control signal flat, not every such curve was filed as active; inconclusive means weak or mixed curves, or effect the other way; inactive means no such curve, though single readings can be large or run the other way; the % refers to the signal ratio)
# Procedure, shortened: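 Following a 4 h settling period, AR-UAS-bla HEK293 cells were dosed with compounds for 16 h at 37C. A 2 h room-temperature incubation with LiveBLAzer B/G FRET substrate preceded the fluorescence measurement.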
# [18] = molecular target: Androgen receptor (Homo sapiens) (UniProt P10275); test: qHTS assay to identify small molecule agonists of the androgen receptor (AR) signaling pathway using the MDA cell line (AID 743040; further: nearly all actives have a fitted effect of over 20% in size)
# Procedure, shortened: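 Testing was done with the MDA-kb2 AR-luc line, a human breast carcinoma stably transfected with MMTV-luciferase containing AR and GR response elements. Cells were exposed 16 h at 37C before ONE-Glo luminescence detection.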
# [19] = molecular target: Androgen receptor (Homo sapiens) (UniProt P10275); test: qHTS assay to identify small molecule antagonists of the androgen receptor (AR) signaling pathway using the MDA cell line (AID 743042; further: nearly all actives have a fitted effect of over 55% in size)
# Procedure, shortened: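 MDA-kb2 breast carcinoma cells carrying MMTV-luciferase (AR/GR responsive) were co-treated with compounds and the agonist R1881 for 16 h at 37C. Inhibition read as ONE-Glo luminescence; CellTiter-Fluor fluorescence measured in parallel for cytotoxicity.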
# Chain of Androgen receptor (Homo sapiens) (P10275 whole entry, looked up): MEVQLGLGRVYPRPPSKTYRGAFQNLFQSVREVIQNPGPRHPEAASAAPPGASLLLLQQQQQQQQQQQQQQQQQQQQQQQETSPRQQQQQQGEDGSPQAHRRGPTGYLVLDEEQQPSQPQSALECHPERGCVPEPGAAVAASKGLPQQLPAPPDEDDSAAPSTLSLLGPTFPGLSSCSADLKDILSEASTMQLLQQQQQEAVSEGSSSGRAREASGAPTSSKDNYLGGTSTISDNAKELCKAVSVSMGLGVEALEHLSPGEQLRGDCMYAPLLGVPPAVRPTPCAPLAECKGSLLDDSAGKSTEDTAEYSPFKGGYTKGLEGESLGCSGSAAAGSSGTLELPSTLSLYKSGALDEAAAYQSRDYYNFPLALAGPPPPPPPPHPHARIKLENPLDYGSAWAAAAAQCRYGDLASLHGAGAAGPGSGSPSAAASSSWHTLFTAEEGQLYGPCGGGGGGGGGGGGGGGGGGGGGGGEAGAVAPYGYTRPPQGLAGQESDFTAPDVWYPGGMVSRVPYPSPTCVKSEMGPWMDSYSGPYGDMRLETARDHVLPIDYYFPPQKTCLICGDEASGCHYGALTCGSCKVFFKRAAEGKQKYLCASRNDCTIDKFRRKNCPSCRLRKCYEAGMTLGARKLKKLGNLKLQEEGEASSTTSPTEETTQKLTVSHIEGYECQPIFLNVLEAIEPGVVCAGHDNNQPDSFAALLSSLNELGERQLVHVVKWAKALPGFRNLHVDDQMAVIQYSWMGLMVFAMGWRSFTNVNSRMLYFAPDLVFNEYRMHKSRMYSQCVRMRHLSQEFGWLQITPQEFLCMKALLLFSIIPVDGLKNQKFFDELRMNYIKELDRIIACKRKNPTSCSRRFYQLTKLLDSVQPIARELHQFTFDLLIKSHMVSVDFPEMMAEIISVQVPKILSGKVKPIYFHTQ
# Chain of Estrogen receptor (Homo sapiens) (P03372 whole entry, looked up): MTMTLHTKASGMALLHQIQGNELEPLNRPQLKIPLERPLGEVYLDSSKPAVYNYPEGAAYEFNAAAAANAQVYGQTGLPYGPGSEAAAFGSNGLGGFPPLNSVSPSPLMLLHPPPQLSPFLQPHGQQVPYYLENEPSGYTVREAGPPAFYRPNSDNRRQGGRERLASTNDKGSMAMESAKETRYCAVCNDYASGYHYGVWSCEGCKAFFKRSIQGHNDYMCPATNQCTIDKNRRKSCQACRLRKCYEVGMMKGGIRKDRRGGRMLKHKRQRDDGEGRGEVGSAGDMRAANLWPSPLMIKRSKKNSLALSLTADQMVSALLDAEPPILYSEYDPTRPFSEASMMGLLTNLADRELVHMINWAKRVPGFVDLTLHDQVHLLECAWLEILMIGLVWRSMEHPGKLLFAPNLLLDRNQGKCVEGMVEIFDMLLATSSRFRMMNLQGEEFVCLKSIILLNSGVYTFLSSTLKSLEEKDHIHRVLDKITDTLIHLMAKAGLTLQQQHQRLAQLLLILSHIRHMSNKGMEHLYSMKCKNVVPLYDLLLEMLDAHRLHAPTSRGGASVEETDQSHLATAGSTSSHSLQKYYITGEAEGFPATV
# Chain of Aromatase (Homo sapiens) (P11511 whole entry, looked up): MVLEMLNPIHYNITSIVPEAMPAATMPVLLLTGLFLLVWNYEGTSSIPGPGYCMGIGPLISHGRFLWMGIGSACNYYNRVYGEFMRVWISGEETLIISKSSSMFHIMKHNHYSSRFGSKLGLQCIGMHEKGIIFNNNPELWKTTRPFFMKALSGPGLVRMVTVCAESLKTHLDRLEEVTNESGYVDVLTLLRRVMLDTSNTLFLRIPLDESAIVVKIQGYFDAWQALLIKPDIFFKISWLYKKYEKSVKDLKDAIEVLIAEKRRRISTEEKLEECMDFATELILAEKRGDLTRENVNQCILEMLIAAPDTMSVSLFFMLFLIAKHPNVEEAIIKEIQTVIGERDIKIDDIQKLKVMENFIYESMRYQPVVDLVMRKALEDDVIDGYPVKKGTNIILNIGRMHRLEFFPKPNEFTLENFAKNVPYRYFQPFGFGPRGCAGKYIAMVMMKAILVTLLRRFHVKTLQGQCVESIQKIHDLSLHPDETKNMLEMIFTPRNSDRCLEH
structure (smiles),measurement,setting,value
CCCCCCCCCCCCCCCC[N+](C)(C)Cc1ccccc1,Potency,[1],596 nM (active) and 794 nM (active) and 350 nM (active)
same,Potency,[2],750 nM (active) and 631 nM (active) and 783 nM (active)
same,Potency,[3],668 nM (active) and 891 nM (active) and 1.39 µM (active)
same,Potency,[4],16.9 µM (active) and 17.9 µM (active) and 17.7 µM (active)
same,Potency,[5],35.5 µM (active) and 27.8 µM (active)
same,Potency,[6],18.8 µM (active) and 14.1 µM (active) and 24.8 µM (active)
same,Potency,[7],11.9 µM (active) and 8.91 µM (active) and 22.1 µM (active)
same,Potency,[8],inactive
same,Potency,[9],19 µM (active) and 25.3 µM (active) and 31.4 µM (active)
same,Potency,[10],inactive
same,"activity change, negative = inhibition",[11],-23.2% (active)
same,Potency,[12],inactive
same,Potency,Aromatase (Homo sapiens),26.6 µM (active) and 50.1 µM (active) and 27.8 µM (active)
CC(O)(P(=O)(O)O)P(=O)(O)O,Potency,[13],inactive
same,Potency,[1],inactive
same,Potency,[2],inactive
same,Potency,[3],inactive
same,Potency,[4],inactive
same,Potency,[6],inactive
same,Potency,[8],inactive
same,Potency,[9],inactive
same,Potency,[12],inactive
same,Potency,Aromatase (Homo sapiens),inactive
OC[C@H]1O[C@H](O[C@]2(CCl)O[C@H](CCl)[C@@H](O)[C@@H]2O)[C@H](O)[C@@H](O)[C@H]1Cl,Potency,[1],inactive
same,Potency,[2],inactive
same,Potency,[3],inactive
same,Potency,[4],inactive
same,Potency,[5],inactive
same,Potency,[6],inactive
same,Potency,[7],inactive
same,Potency,[8],inactive
same,Potency,[9],inactive
same,Potency,[12],inactive
same,Potency,Aromatase (Homo sapiens),inactive
Cc1ncc([N+](=O)[O-])n1CCO,Potency,[1],inactive
same,Potency,[2],inactive
same,Potency,[3],inactive and 61.1 µM (active)
same,Potency,[4],inactive
same,Potency,[5],inactive
same,Potency,[6],inactive
same,Potency,[7],inactive
same,Potency,[8],inactive
same,Potency,[14],inactive
same,Potency,[9],inactive
same,Potency,[10],inactive
same,Potency,[15],inactive
same,Potency,[11],inactive
same,Potency,[12],inactive
same,Potency,Aromatase (Homo sapiens),inactive
Cc1ccc(S(=O)(=O)O)cc1,Potency,[1],inactive
same,Potency,[2],inactive
same,Potency,[3],inactive
same,Potency,[4],inactive
same,Potency,[5],inactive
same,Potency,[6],inactive
same,Potency,[8],inactive
same,Potency,[9],inactive
same,Potency,[12],inactive
CN[C@H]1CC[C@@H](c2ccc(Cl)c(Cl)c2)c2ccccc21,Potency,[13],inactive
same,Potency,[1],5.96 µM (active)
same,Potency,[2],8.41 µM (active)
same,Potency,[3],7.5 µM (active)
same,Potency,[4],23.9 µM (active)
same,Potency,[6],9.44 µM (active)
same,Potency,[7],6.68 µM (active)
same,Potency,[10],inactive
same,Potency,[12],inactive
CS(=O)(=O)OCCCCOS(C)(=O)=O,Potency,[1],inactive
same,Potency,[2],inactive
same,Potency,[3],inactive
same,Potency,[4],inactive
same,Potency,[5],inactive
same,Potency,[6],inactive
same,Potency,[14],inactive
same,Potency,[9],inactive
same,Potency,[10],inactive
same,Potency,[15],11.9 µM (active) and inactive
same,Potency,[11],inactive
same,Potency,[12],inactive
same,Potency,Aromatase (Homo sapiens),inactive
Nc1ccc([N+](=O)[O-])cc1O,Potency,[13],inactive
same,Potency,[2],47.2 µM (active)
same,Potency,[3],55.5 µM (active)
same,Potency,[4],inactive
same,Potency,[5],54.5 µM (active)
same,Potency,[6],36.4 µM (active)
same,Potency,[7],48.6 µM (active)
same,Potency,[8],inactive
same,Potency,[14],inactive
same,Potency,[10],inactive
same,Potency,[15],inactive
same,Potency,[11],inactive
same,Potency,Aromatase (Homo sapiens),inactive
CCCCOC(=O)c1ccc(O)cc1,Potency,[1],inactive
same,Potency,[2],inactive and 61.1 µM (active)
same,Potency,[3],inactive and 61.1 µM (active)
same,Potency,[4],inactive
same,Potency,[16],inactive
same,outcome,[17],inactive
same,outcome,[18],inactive
same,Potency,[19],inactive
same,Potency,[6],inactive
same,Potency,[7],inactive
same,Potency,[8],inactive
same,Potency,[9],inactive
same,Potency,[12],inactive
same,Potency,Aromatase (Homo sapiens),inactive
Cn1c(=O)c2c(ncn2C)n(C)c1=O,Potency,[13],inactive
same,Potency,[1],inactive
same,Potency,[2],inactive and 49.2 µM (active)
same,Potency,[3],inactive and 49.2 µM (active)
same,Potency,[4],inactive
same,Potency,[6],inactive
same,Potency,[9],inactive
same,Potency,[12],inactive
same,Potency,Aromatase (Homo sapiens),inactive
C=C1CC[C@H](O)C/C1=C\C=C1/CCC[C@]2(C)[C@@H]([C@H](C)CCCC(C)C)CC[C@@H]12,Potency,[1],11.9 µM (active) and 54 µM (active)
same,Potency,[2],26.6 µM (active) and 24.1 µM (active)
same,Potency,[3],13.3 µM (active) and 15.2 µM (active)
same,Potency,[4],inactive
same,Potency,[5],inactive
same,Potency,[6],26.6 µM (active) and 48.1 µM (active)
same,Potency,[7],21.1 µM (active) and 30.4 µM (active)
same,Potency,[9],inactive
same,Potency,[10],inactive
same,Potency,[15],inactive
same,Potency,[11],inactive
same,Potency,[12],inactive
same,Potency,Aromatase (Homo sapiens),inactive
C1=CC2C3C=CC(C3)C2C1 (stereo not drawn),Potency,[13],inactive
same,Potency,[2],47.7 µM (active)
same,Potency,[4],inactive
same,Potency,[7],inactive
same,Potency,[8],inactive
same,Potency,[12],inactive
O=c1[nH]cc(F)c(=O)[nH]1,Potency,[1],21.1 µM (active) and 27.9 µM (active)
same,Potency,[2],50.4 µM (active) and 27.9 µM (active)
same,Potency,[3],21.1 µM (active) and 40 µM (active) and 17.6 µM (active)
same,Potency,[4],inactive
same,Potency,[5],inactive
same,Potency,[6],20.1 µM (active)
same,Potency,[14],inactive
same,Potency,[9],inactive
same,Potency,[10],inactive
same,Potency,[15],inactive
same,Potency,[11],inactive
same,Potency,[12],inactive
same,Potency,Aromatase (Homo sapiens),inactive
COc1ccc(C(Cl)=C(c2ccc(OC)cc2)c2ccc(OC)cc2)cc1,Potency,[1],23.7 µM (active) and 24.3 µM (active)
same,Potency,[2],29.8 µM (active) and 48.3 µM (active) and 27.3 µM (active)
same,Potency,[3],26.6 µM (active) and 60.8 µM (active) and 24.3 µM (active)
same,Potency,[4],inactive
same,Potency,[5],inactive
same,Potency,[6],inactive
same,Potency,[7],11.9 µM (active) and 6.08 µM (active) and 7.7 µM (active)
same,Potency,[8],inactive
same,Potency,[14],1.51 µM [inconclusive] (active) and 1.54 µM [inconclusive] (active) and 1.23 µM [inconclusive] (active)
same,Potency,[9],inactive
same,Potency,[10],inactive
same,Potency,[15],inactive
same,Potency,[11],18.8 µM (active) and 12.1 µM (active) and 9.69 µM (active)
same,Potency,[12],inactive
same,Potency,Aromatase (Homo sapiens),8.59 µM (active) and 12.2 µM (active)
